In PubChem BioAssay (NCI):
About 83,000 compounds went through this panel and 20% of them were active in at least one assay; those are over-represented in the sample as a whole.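 Each cell line was grown in a 96-well plate and treated with one concentration of compound for 48 hours. Values below 10 were considered active.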 Calls of active or inactive are those of the source.

Tests used:
Test in all cases: NCI-60 one-dose screen, 48 h (100 = growth as untreated, 0 = no growth, -100 = all killed)
Conditions in all cases: 10 µM unless noted
NCI-H23 lung = test system: NCI-H23 lung
NCI-H226 lung = test system: NCI-H226 lung
HOP-62 NSCLC = test system: HOP-62 NSCLC
NCI-H460 lung = test system: NCI-H460 lung
HOP-92 NSCLC = test system: HOP-92 NSCLC
NCI-H522 lung = test system: NCI-H522 lung
A549/ATCC NSCLC = test system: A549/ATCC NSCLC
786-0 renal = test system: 786-0 renal
COLO 205 colon = test system: COLO 205 colon
NCI-H322M lung = test system: NCI-H322M lung

Measured: growth

CCCCCCCCCCCCCCCCCC1=NC(C)(C)CN1C(C)(C)CO
active: NCI-H23 lung -14.5% | HOP-62 NSCLC -100% | NCI-H460 lung -100% | HOP-92 NSCLC -6.66% | NCI-H522 lung -84.8% | A549/ATCC NSCLC -93.8% | 786-0 renal -37.5% | COLO 205 colon -99.8%
inactive: NCI-H226 lung 22.9%

COc1ccc(C(=O)c2cc(C)c(OC)c(C)c2)cc1OC(=O)CCl
inactive: NCI-H23 lung 29.1% | NCI-H226 lung 52.8% | HOP-62 NSCLC 17.8% | HOP-92 NSCLC 96.5% | A549/ATCC NSCLC 14.6% | 786-0 renal 16.2%
active: NCI-H460 lung 6.67% | NCI-H522 lung -40.2% | COLO 205 colon 9.62%

COc1cccc2nc(Nc3cccc(NC(=O)c4ccc(N5CCN(C)CC5)c(C(F)(F)F)c4)c3)ccc12
active: NCI-H460 lung -9.94% | NCI-H522 lung -14.2% | 786-0 renal -57.8% | COLO 205 colon -59.2%
inactive: NCI-H23 lung 62.6% | NCI-H226 lung 43.2% | HOP-62 NSCLC 18.2% | HOP-92 NSCLC 13% | A549/ATCC NSCLC 25.3%

COc1ccc(Sc2[nH]c(C=O)c3ccccc23)cc1
active: NCI-H460 lung 6.72% | COLO 205 colon -0.0496%
inactive: NCI-H23 lung 73.3% | NCI-H226 lung 72.5% | HOP-62 NSCLC 71% | HOP-92 NSCLC 53.8% | NCI-H522 lung 75.2% | A549/ATCC NSCLC 34.5% | 786-0 renal 70.1%

COc1cc(-c2nc(-c3nc4cc(C(=O)c5ccccc5)ccc4[nH]3)cc3c2[nH]c2ccccc23)cc(OC)c1OC
inactive: NCI-H23 lung 104% | NCI-H226 lung 91.1% | HOP-62 NSCLC 97.7% | NCI-H460 lung 95.6% | HOP-92 NSCLC 82.5% | NCI-H522 lung 90.6% | A549/ATCC NSCLC 75.9% | 786-0 renal 97.3% | COLO 205 colon 97.7%

Cc1n(Cc2ccc3ccccc3n2)cc[n+]1Cc1ccc2ccccc2n1
inactive: NCI-H23 lung 69.8% | NCI-H226 lung 88.1% | HOP-62 NSCLC 90.6% | NCI-H460 lung 95% | HOP-92 NSCLC 74.5% | NCI-H522 lung 35.9% | A549/ATCC NSCLC 88.6% | 786-0 renal 97.8% | COLO 205 colon 33.2%

CN(C)c1ccc(/C=C(\C#N)c2nc3ccccc3n2C)cc1
inactive: NCI-H23 lung 58.9% | NCI-H226 lung 77.8% | HOP-62 NSCLC 89.7% | NCI-H460 lung 13.8% | HOP-92 NSCLC 86.4% | A549/ATCC NSCLC 31% | 786-0 renal 47.4% | COLO 205 colon 19.4%
active: NCI-H522 lung 3.96%

CC(=O)c1nn(-c2ccccc2)/c(=N\N=C\c2coc3ccc(F)cc3c2=O)s1
inactive: NCI-H23 lung 96.8% | NCI-H226 lung 86% | HOP-62 NSCLC 85.6% | NCI-H460 lung 102% | HOP-92 NSCLC 90.6% | NCI-H522 lung 101% | A549/ATCC NSCLC 109% | 786-0 renal 110% | COLO 205 colon 111%

CC(C)OC(=O)c1ccc([N+](=O)[O-])cc1
inactive: NCI-H23 lung 103% | NCI-H226 lung 106% | HOP-62 NSCLC 110% | NCI-H460 lung 109% | HOP-92 NSCLC 84.1% | NCI-H522 lung 105% | A549/ATCC NSCLC 101% | 786-0 renal 109% | COLO 205 colon 123%

COc1cc(C)cc2oc3oc(=O)c(-c4csc(-c5cc6ccccc6oc5=O)n4)cc3c(=O)c12
inactive: NCI-H23 lung 101% | NCI-H226 lung 102% | HOP-62 NSCLC 103% | NCI-H460 lung 106% | HOP-92 NSCLC 105% | NCI-H522 lung 103% | A549/ATCC NSCLC 114% | 786-0 renal 106% | COLO 205 colon 119%

O=C(NCCNC(=O)c1cc(S(=O)(=O)NCCc2ccccc2)c(O)c(O)c1O)c1cc(S(=O)(=O)NCCc2ccccc2)c(O)c(O)c1O
inactive: NCI-H23 lung 38.9% | NCI-H226 lung 49.5% | HOP-62 NSCLC 34.6% | NCI-H460 lung 32.1% | HOP-92 NSCLC 73.9% | NCI-H522 lung 41.6% | A549/ATCC NSCLC 45.8% | 786-0 renal 53.4% | COLO 205 colon 104%

CC(=O)Nc1nonc1-c1nc2ccccc2n1Cc1ccc(C(C)(C)C)cc1
inactive: NCI-H23 lung 86.7% | NCI-H226 lung 76.6% | HOP-62 NSCLC 101% | NCI-H460 lung 79.3% | HOP-92 NSCLC 57.1% | NCI-H522 lung 85.1% | A549/ATCC NSCLC 72.2% | 786-0 renal 70.2% | COLO 205 colon 98.5%

Fc1ccc(-c2ccnc3nc(-c4ccncc4)nn23)cc1
inactive: NCI-H23 lung 112% | NCI-H226 lung 102% | HOP-62 NSCLC 113% | NCI-H460 lung 104% | HOP-92 NSCLC 120% | NCI-H522 lung 107% | A549/ATCC NSCLC 98.4% | 786-0 renal 88.8% | COLO 205 colon 108%

O=C(NC1CC1)c1ccc(-c2nc3ccc4[nH]ncc4c3c3c2CCCC3)cc1
inactive: NCI-H23 lung 53.3% | NCI-H226 lung 44.7% | HOP-62 NSCLC 28.9% | NCI-H460 lung 41.7% | HOP-92 NSCLC 71.2% | NCI-H522 lung 18.9% | A549/ATCC NSCLC 26.3% | 786-0 renal 42.1% | COLO 205 colon 23.6%

O=c1[nH]cnc2nc[nH]c12
inactive: NCI-H23 lung 113% | NCI-H226 lung 98.9% | HOP-62 NSCLC 106% | NCI-H460 lung 103% | HOP-92 NSCLC 104% | NCI-H522 lung 99.2% | A549/ATCC NSCLC 105% | 786-0 renal 114% | COLO 205 colon 112%

FC(F)(F)c1ccc(/C=N/Nc2nnc3n2N=C(c2ccc(Cl)cc2)CS3)cc1
active: HOP-92 NSCLC 3.52%
inactive: NCI-H23 lung 64.8% | NCI-H226 lung 20.7% | HOP-62 NSCLC 16.4% | NCI-H460 lung 43.9% | NCI-H522 lung 58.1% | A549/ATCC NSCLC 51.7% | 786-0 renal 27.6% | COLO 205 colon 89.3%

CCCCCCCCCCCCCCCCS(=O)(=O)Nc1cc(C(=O)NN)cc(C(=O)NN)c1
inactive: NCI-H23 lung 99.1% | NCI-H226 lung 73.1% | HOP-62 NSCLC 76.1% | NCI-H460 lung 95.6% | HOP-92 NSCLC 92.2% | NCI-H522 lung 78.4% | A549/ATCC NSCLC 91.8% | 786-0 renal 96.2% | COLO 205 colon 83.2%

Nc1cc2nc3ccccc3oc-2cc1=O
inactive: NCI-H226 lung 67.4% | HOP-62 NSCLC 25.4% | HOP-92 NSCLC 112% | 786-0 renal 81.9%
active: NCI-H23 lung -33.2% | NCI-H460 lung -28.7% | NCI-H522 lung -16.5% | A549/ATCC NSCLC -42.4% | COLO 205 colon -74.9%

COc1c(-c2cc(-c3ccc(C)o3)[nH]c(=O)n2)c(O)cc2occc12
inactive: NCI-H23 lung 68.8% | NCI-H226 lung 67.3% | HOP-62 NSCLC 52.1% | NCI-H460 lung 44.4% | HOP-92 NSCLC 67.3% | NCI-H522 lung 36.1% | A549/ATCC NSCLC 47.1% | 786-0 renal 93.9% | COLO 205 colon 104%

NNC(=O)Cc1ccccc1
active: HOP-92 NSCLC -17.8%
inactive: NCI-H23 lung 93.2% | NCI-H226 lung 78.2% | HOP-62 NSCLC 92.2% | NCI-H460 lung 94.7% | NCI-H522 lung 77.6% | A549/ATCC NSCLC 86.3% | 786-0 renal 92.1% | COLO 205 colon 112%

CCOP(=O)(O)OP(=O)(O)OCC
inactive: NCI-H23 lung 104% | NCI-H322M lung 98.1% | HOP-62 NSCLC 103% | NCI-H460 lung 103% | HOP-92 NSCLC 98.6% | NCI-H522 lung 82.5% | 786-0 renal 99.4% | COLO 205 colon 103%

Nc1n[nH]c2ccc([C@@H]3Nc4c(F)cc5[nH]ncc5c4[C@H]4C5CCC(C5)[C@@H]34)cc12 (stereo partly drawn)
active: NCI-H460 lung 4.8% | NCI-H522 lung 6.67% | COLO 205 colon -0.831%
inactive: NCI-H23 lung 37.8% | NCI-H322M lung 33.8% | HOP-62 NSCLC 37.8% | HOP-92 NSCLC 30.5% | A549/ATCC NSCLC 17.1% | 786-0 renal 40.4%

CCCCCCCCCCCCCCC(C(=O)OCC)C(=O)OCC
inactive: NCI-H23 lung 105% | HOP-62 NSCLC 105% | NCI-H460 lung 109% | HOP-92 NSCLC 105% | NCI-H522 lung 92.6% | A549/ATCC NSCLC 109% | 786-0 renal 115% | COLO 205 colon 115%

COc1ccc(/C(=C\c2cc(OC)c(OC)c(OC)c2)C(=O)Nc2nc3ccc(Cl)cc3s2)cc1
inactive: NCI-H23 lung 94.4% | NCI-H322M lung 82.5% | HOP-62 NSCLC 94.9% | NCI-H460 lung 117% | HOP-92 NSCLC 86.8% | NCI-H522 lung 74.9% | A549/ATCC NSCLC 81% | 786-0 renal 91.3% | COLO 205 colon 108%

O=C(/C=C/c1cn(-c2ccccc2)nc1-c1cccc(Nc2ccnc3cc(Cl)ccc23)c1)c1ccc2c(c1)OCO2
inactive: NCI-H23 lung 101% | NCI-H322M lung 86.2% | HOP-62 NSCLC 107% | NCI-H460 lung 102% | HOP-92 NSCLC 88.1% | NCI-H522 lung 127% | A549/ATCC NSCLC 93.4% | 786-0 renal 99.8% | COLO 205 colon 102%

COc1cccc(NC(=O)[C@H](C(C)C)n2c(=O)[nH]c3ccccc3c2=O)c1
inactive: NCI-H23 lung 99.8% | NCI-H322M lung 117% | HOP-62 NSCLC 102% | NCI-H460 lung 103% | HOP-92 NSCLC 110% | NCI-H522 lung 99.1% | A549/ATCC NSCLC 97.9% | 786-0 renal 105% | COLO 205 colon 108%

C=CC[C@]1(O)CC[C@H]2[C@@H]3CCc4cc(O)ccc4[C@H]3CC[C@@]21C
inactive: NCI-H23 lung 112% | NCI-H322M lung 97% | HOP-62 NSCLC 104% | NCI-H460 lung 97.8% | HOP-92 NSCLC 115% | NCI-H522 lung 63.9% | A549/ATCC NSCLC 91.3% | 786-0 renal 95.8% | COLO 205 colon 104%

COc1ccc(/C=C/C(=O)c2ccc(NC(=O)CSc3nnc(-c4ccc(Cl)cc4)n3-c3ccccc3)cc2)cc1
inactive: NCI-H23 lung 92.4% | NCI-H322M lung 106% | HOP-62 NSCLC 103% | NCI-H460 lung 104% | HOP-92 NSCLC 107% | NCI-H522 lung 84.6% | A549/ATCC NSCLC 74% | 786-0 renal 98% | COLO 205 colon 106%

COc1cc(C2Nc3ccccc3S2)cc(CN2CCOCC2)c1O (stereo not drawn)
active: NCI-H522 lung -2.67%
inactive: NCI-H23 lung 78.8% | NCI-H322M lung 116% | HOP-62 NSCLC 86.1% | NCI-H460 lung 52.7% | HOP-92 NSCLC 103% | 786-0 renal 104% | COLO 205 colon 89.6%
